For 40 sequences, binding signal results are on record in paper PMC7862700, “An all-to-all approach to the identification of sequence-specific readers for epigenetic DNA modifications on cytosine”.

Chain of HSF1 (Q00613 whole entry, the tested form may be a part): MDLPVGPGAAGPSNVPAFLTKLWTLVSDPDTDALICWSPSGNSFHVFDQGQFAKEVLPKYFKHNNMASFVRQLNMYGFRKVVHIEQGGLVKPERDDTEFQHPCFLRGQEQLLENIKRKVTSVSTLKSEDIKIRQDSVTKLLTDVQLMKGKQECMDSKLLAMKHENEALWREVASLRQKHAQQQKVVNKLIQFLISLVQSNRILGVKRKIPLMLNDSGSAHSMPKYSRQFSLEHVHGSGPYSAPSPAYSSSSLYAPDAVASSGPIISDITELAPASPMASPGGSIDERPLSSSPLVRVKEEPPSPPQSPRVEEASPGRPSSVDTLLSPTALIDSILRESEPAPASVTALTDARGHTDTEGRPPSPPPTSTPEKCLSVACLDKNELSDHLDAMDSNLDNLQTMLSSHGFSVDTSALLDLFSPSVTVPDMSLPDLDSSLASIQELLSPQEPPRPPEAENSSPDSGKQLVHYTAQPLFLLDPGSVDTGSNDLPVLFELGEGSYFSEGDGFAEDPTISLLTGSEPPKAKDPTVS
Chain of ELF4 (Q99607 whole entry): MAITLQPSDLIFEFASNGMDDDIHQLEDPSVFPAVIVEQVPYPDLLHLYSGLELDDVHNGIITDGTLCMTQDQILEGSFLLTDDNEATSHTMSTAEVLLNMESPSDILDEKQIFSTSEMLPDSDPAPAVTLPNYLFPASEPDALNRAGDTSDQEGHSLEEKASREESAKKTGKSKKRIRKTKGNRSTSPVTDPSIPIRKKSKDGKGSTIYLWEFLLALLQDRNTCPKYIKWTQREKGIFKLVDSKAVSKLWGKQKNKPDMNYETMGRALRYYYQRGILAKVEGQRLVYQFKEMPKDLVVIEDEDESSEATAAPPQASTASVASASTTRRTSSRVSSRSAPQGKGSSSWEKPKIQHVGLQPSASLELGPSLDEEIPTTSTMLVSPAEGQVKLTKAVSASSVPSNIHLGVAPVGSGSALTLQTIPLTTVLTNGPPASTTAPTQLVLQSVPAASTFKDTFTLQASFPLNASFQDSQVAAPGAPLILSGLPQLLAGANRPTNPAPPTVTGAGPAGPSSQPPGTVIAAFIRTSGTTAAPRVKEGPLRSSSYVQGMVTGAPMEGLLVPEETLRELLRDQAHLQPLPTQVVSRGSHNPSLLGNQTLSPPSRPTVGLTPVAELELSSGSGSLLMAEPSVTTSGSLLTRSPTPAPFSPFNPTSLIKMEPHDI

One experiment has as its target HSF1 (Homo sapiens, UniProt Q00613 1-529). The experiment in a line: DAPPL (digital affinity profiling via proximity ligation, sequencing); 10 mM Tris-HCl pH 7.5, 50 mM NaCl, 1 mM DTT, 4% glycerol, room temperature, 30 min; GST-TFs on glutathione beads, 16-mer random dsDNA library, 0.1% formaldehyde crosslink after washing; high values mean tight binding. The following applies: protein: recombinant; tags: N-terminal GST; chain copies: 3; dsDNA, one strand shown. In outline:
(§1)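 Human transcription factors carrying a GST fusion were produced in yeast, bound to glutathione beads, tagged with DNA barcodes and pooled together with a tag-only sample. Each pool was held with 200 nmole of a random double-stranded 16-mer DNA library in Tris/NaCl/DTT/glycerol buffer for 30 min at room temperature, then washed, crosslinked in 0.1% formaldehyde, proximity-ligated with BsaI/T4 ligase (1 h, 37 °C), PCR-amplified and sequenced on an Illumina NextSeq500. Binding signal is the read frequency of each hexamer for a given factor divided by its frequency in the tag-only sample.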
CTGGTT: the binding signal is 1.24 fold enrichment (6-mer frequency, TF over GST control).

For AATTAC, the binding signal is 1.43 fold enrichment (6-mer frequency, TF over GST control).

Regarding TTAAGG, the binding signal is 1.67 fold enrichment (6-mer frequency, TF over GST control).

On to ACTACG, for which the binding signal was 1.09 fold enrichment (6-mer frequency, TF over GST control).

CTATGC: the binding signal is 1.28 fold enrichment (6-mer frequency, TF over GST control).

Turning to TCATCC, the binding signal was 1.38 fold enrichment (6-mer frequency, TF over GST control).

For the sequence GTATCT, the binding signal was 1.15 fold enrichment (6-mer frequency, TF over GST control).

TCATTT: the binding signal was 1.14 fold enrichment (6-mer frequency, TF over GST control).

In the case of CTCTCT, the binding signal was 1.69 fold enrichment (6-mer frequency, TF over GST control).

AAGTTA: the binding signal was 1.09 fold enrichment (6-mer frequency, TF over GST control).

Regarding ATCACC, the binding signal is 1.05 fold enrichment (6-mer frequency, TF over GST control).

As for ATCCTT, the binding signal was 1.98 fold enrichment (6-mer frequency, TF over GST control).

GGTATT: the binding signal was 1.39 fold enrichment (6-mer frequency, TF over GST control).

Turning to CATATA, the binding signal was 1.03 fold enrichment (6-mer frequency, TF over GST control).

For the sequence TACCTC, the binding signal is 1.07 fold enrichment (6-mer frequency, TF over GST control).

Regarding ACGAAT, the binding signal was 1.39 fold enrichment (6-mer frequency, TF over GST control).

Consider AATTGC, for which the binding signal was 1.24 fold enrichment (6-mer frequency, TF over GST control).

Turning to TTAAAG, the binding signal is 1.85 fold enrichment (6-mer frequency, TF over GST control).

In the case of CTATTC, the binding signal is 1.57 fold enrichment (6-mer frequency, TF over GST control).

For the sequence TTTTGT, the binding signal was 1.27 fold enrichment (6-mer frequency, TF over GST control).

For a further experiment, the target named is T1, SPIC (Homo sapiens, UniProt Q8N5J4 1-248).
T1 sequence: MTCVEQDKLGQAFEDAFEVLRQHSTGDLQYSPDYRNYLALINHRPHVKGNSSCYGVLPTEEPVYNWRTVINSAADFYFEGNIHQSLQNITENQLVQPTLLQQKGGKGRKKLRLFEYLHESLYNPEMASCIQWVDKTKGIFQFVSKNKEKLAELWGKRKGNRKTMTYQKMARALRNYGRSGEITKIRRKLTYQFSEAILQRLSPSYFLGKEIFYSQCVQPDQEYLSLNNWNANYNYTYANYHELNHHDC
Described as above. The following applies: protein: recombinant; tags: N-terminal GST; dsDNA, one strand shown. The procedure, abridged: as §1
Take GCTCTA: the binding signal is 1.26 fold enrichment (6-mer frequency, TF over GST control).

Consider TCCGGT, for which the binding signal is 3.59 fold enrichment (6-mer frequency, TF over GST control).

For the sequence ATTTTG, the binding signal was 1.09 fold enrichment (6-mer frequency, TF over GST control).

For CCCCTC, the binding signal is 1.17 fold enrichment (6-mer frequency, TF over GST control).

ATGTTA: the binding signal was 1.28 fold enrichment (6-mer frequency, TF over GST control).

Regarding TTGGTG, the binding signal is 1.32 fold enrichment (6-mer frequency, TF over GST control).

For the sequence TCCTCC, the binding signal is 1.57 fold enrichment (6-mer frequency, TF over GST control).

As for TTTCGA, the binding signal was 1.18 fold enrichment (6-mer frequency, TF over GST control).

Take CAAAAA: the binding signal is 1.01 fold enrichment (6-mer frequency, TF over GST control).

On to TGCTTC, for which the binding signal is 2.35 fold enrichment (6-mer frequency, TF over GST control).

Turning to TCACTC, the binding signal is 1.3 fold enrichment (6-mer frequency, TF over GST control).

On to ATACAA, for which the binding signal is 1.06 fold enrichment (6-mer frequency, TF over GST control).

TTTTGG: the binding signal was 1.38 fold enrichment (6-mer frequency, TF over GST control).

For TAACTG, the binding signal is 1.42 fold enrichment (6-mer frequency, TF over GST control).

Take CAATCT: the binding signal is 1.19 fold enrichment (6-mer frequency, TF over GST control).

In the case of ATTATT, the binding signal is 1.2 fold enrichment (6-mer frequency, TF over GST control).

Regarding AGTGCT, the binding signal is 1.67 fold enrichment (6-mer frequency, TF over GST control).

Consider TGGATG, for which the binding signal was 1.46 fold enrichment (6-mer frequency, TF over GST control).

In the case of TAATCT, the binding signal was 1.3 fold enrichment (6-mer frequency, TF over GST control).

Consider TGCTCC, for which the binding signal is 1.45 fold enrichment (6-mer frequency, TF over GST control).

Consider CTGGTT, for which the binding signal was 1.43 fold enrichment (6-mer frequency, TF over GST control).

Take AATTAC: the binding signal is 1.33 fold enrichment (6-mer frequency, TF over GST control).

Consider TTAAGG, for which the binding signal is 1.23 fold enrichment (6-mer frequency, TF over GST control).

As for ACTACG, the binding signal is 1.12 fold enrichment (6-mer frequency, TF over GST control).

For CTATGC, the binding signal is 1.54 fold enrichment (6-mer frequency, TF over GST control).

For the sequence TCATCC, the binding signal is 1.39 fold enrichment (6-mer frequency, TF over GST control).

With GTATCT, the binding signal was 1.15 fold enrichment (6-mer frequency, TF over GST control).

As for TCATTT, the binding signal was 1.41 fold enrichment (6-mer frequency, TF over GST control).

Consider CTCTCT, for which the binding signal is 1.77 fold enrichment (6-mer frequency, TF over GST control).

In the case of AAGTTA, the binding signal is 1.27 fold enrichment (6-mer frequency, TF over GST control).

Regarding ATCACC, the binding signal was 1.1 fold enrichment (6-mer frequency, TF over GST control).

With ATCCTT, the binding signal is 1.74 fold enrichment (6-mer frequency, TF over GST control).

For the sequence GGTATT, the binding signal is 1.14 fold enrichment (6-mer frequency, TF over GST control).

With CATATA, the binding signal is 1.14 fold enrichment (6-mer frequency, TF over GST control).

As to TACCTC, the binding signal is 1.4 fold enrichment (6-mer frequency, TF over GST control).

For ACGAAT, the binding signal was 1.16 fold enrichment (6-mer frequency, TF over GST control).

Take AATTGC: the binding signal was 1.2 fold enrichment (6-mer frequency, TF over GST control).

With TTAAAG, the binding signal was 1.17 fold enrichment (6-mer frequency, TF over GST control).

As for CTATTC, the binding signal was 1.49 fold enrichment (6-mer frequency, TF over GST control).

With TTTTGT, the binding signal is 1.2 fold enrichment (6-mer frequency, TF over GST control).

Another experiment has as its target ELF4 (Homo sapiens, UniProt Q99607 1-663). Described as above. To be noted: protein: recombinant; tags: N-terminal GST; dsDNA, one strand shown. The procedure, abridged:
as §1
Turning to GCTCTA, the binding signal is 1.21 fold enrichment (6-mer frequency, TF over GST control).

For the sequence TCCGGT, the binding signal is 3.32 fold enrichment (6-mer frequency, TF over GST control).

Take ATTTTG: the binding signal was 1.25 fold enrichment (6-mer frequency, TF over GST control).

For CCCCTC, the binding signal was 1.48 fold enrichment (6-mer frequency, TF over GST control).

As to ATGTTA, the binding signal is 1.33 fold enrichment (6-mer frequency, TF over GST control).

For TTGGTG, the binding signal is 1.3 fold enrichment (6-mer frequency, TF over GST control).

Regarding TCCTCC, the binding signal is 1.62 fold enrichment (6-mer frequency, TF over GST control).

As to TTTCGA, the binding signal was 1.57 fold enrichment (6-mer frequency, TF over GST control).

Regarding CAAAAA, the binding signal is 1.18 fold enrichment (6-mer frequency, TF over GST control).

Regarding TGCTTC, the binding signal was 1.98 fold enrichment (6-mer frequency, TF over GST control).

For TCACTC, the binding signal is 1.24 fold enrichment (6-mer frequency, TF over GST control).

For ATACAA, the binding signal was 1.17 fold enrichment (6-mer frequency, TF over GST control).

With TTTTGG, the binding signal was 1.41 fold enrichment (6-mer frequency, TF over GST control).

On to TAACTG, for which the binding signal was 1.19 fold enrichment (6-mer frequency, TF over GST control).

Turning to CAATCT, the binding signal is 1.2 fold enrichment (6-mer frequency, TF over GST control).

ATTATT: the binding signal was 1.24 fold enrichment (6-mer frequency, TF over GST control).

Turning to AGTGCT, the binding signal is 1.33 fold enrichment (6-mer frequency, TF over GST control).

TGGATG: the binding signal was 1.49 fold enrichment (6-mer frequency, TF over GST control).

For TAATCT, the binding signal is 1.51 fold enrichment (6-mer frequency, TF over GST control).

On to TGCTCC, for which the binding signal is 1.41 fold enrichment (6-mer frequency, TF over GST control).

For CTGGTT, the binding signal was 1.33 fold enrichment (6-mer frequency, TF over GST control).

For AATTAC, the binding signal was 1.24 fold enrichment (6-mer frequency, TF over GST control).

Regarding TTAAGG, the binding signal was 1.14 fold enrichment (6-mer frequency, TF over GST control).

Consider ACTACG, for which the binding signal is 1.26 fold enrichment (6-mer frequency, TF over GST control).

With CTATGC, the binding signal is 1.48 fold enrichment (6-mer frequency, TF over GST control).

Turning to TCATCC, the binding signal is 1.36 fold enrichment (6-mer frequency, TF over GST control).

Take GTATCT: the binding signal was 1.14 fold enrichment (6-mer frequency, TF over GST control).

As for TCATTT, the binding signal is 1.34 fold enrichment (6-mer frequency, TF over GST control).

For CTCTCT, the binding signal was 1.74 fold enrichment (6-mer frequency, TF over GST control).

AAGTTA: the binding signal is 1.28 fold enrichment (6-mer frequency, TF over GST control).

Turning to ATCACC, the binding signal is 1.22 fold enrichment (6-mer frequency, TF over GST control).

ATCCTT: the binding signal was 1.7 fold enrichment (6-mer frequency, TF over GST control).

Take GGTATT: the binding signal is 1.12 fold enrichment (6-mer frequency, TF over GST control).

CATATA: the binding signal is 1.11 fold enrichment (6-mer frequency, TF over GST control).

As to TACCTC, the binding signal is 1.21 fold enrichment (6-mer frequency, TF over GST control).

Regarding ACGAAT, the binding signal is 1.11 fold enrichment (6-mer frequency, TF over GST control).

In the case of AATTGC, the binding signal is 1.36 fold enrichment (6-mer frequency, TF over GST control).

TTAAAG: the binding signal is 1.15 fold enrichment (6-mer frequency, TF over GST control).

With CTATTC, the binding signal was 1.26 fold enrichment (6-mer frequency, TF over GST control).

With TTTTGT, the binding signal was 1.41 fold enrichment (6-mer frequency, TF over GST control).
